# ST2 inh: inhibitors of human ST2 (IL1RL1) binding to IL-33, primary screen, biochemical, AlphaLISA | Interleukin-1 receptor-like 1 (Homo sapiens), Q01638 | AID 1259354, 2018 | inhibition, % for hits at 17 µM | AlphaLISA ST2-Fc/biotin-IL-33 interaction, 1 h | 78,000 tested, 2.3% active; in the data active means inhibition above about 30%
# Target sequence (Q01638 whole entry, looked up): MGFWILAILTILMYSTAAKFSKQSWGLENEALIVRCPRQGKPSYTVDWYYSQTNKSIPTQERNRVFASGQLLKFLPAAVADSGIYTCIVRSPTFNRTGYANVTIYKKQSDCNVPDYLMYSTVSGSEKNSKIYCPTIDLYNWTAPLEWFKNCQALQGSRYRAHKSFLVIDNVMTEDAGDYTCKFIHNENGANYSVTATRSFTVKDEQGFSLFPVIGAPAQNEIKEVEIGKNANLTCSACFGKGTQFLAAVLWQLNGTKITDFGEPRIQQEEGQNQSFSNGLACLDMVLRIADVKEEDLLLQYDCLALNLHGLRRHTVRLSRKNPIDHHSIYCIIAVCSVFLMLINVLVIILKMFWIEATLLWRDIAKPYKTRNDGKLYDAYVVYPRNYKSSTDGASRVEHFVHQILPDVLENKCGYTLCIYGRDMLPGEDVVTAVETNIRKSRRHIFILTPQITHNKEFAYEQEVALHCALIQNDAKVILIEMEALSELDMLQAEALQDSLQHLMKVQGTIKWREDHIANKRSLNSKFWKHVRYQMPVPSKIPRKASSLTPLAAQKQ
# The depositor's hits bear a star; i = inactive; ! = not confirmed by another sample. This is one part of a sample in which hits are shown more often than they occur.
SMILES,ST2 inh
CC(C)C(NC(=O)c1ccco1)C(=O)O (stereo not given),32%*
O=[N+]([O-])c1ccc(S(=O)(=O)Nc2ccccc2)cc1,i
O=C1Nc2ccccc2/C1=C/C(=O)c1ccc(Cl)cc1,32%*
C/C=C(\C)CN1CCC(CCC(=O)Nc2ccc3c(c2)OCCO3)CC1,i
O=C(Nc1cccnc1)c1cnc2ccccc2n1,i
O=[N+]([O-])c1ccccc1S(=O)(=O)Nc1cccc(C(F)(F)F)c1,i
COc1ccc(/C=C2/C(=O)N(c3ccc(Cl)c(Cl)c3)N=C2C)cc1Br,i
O=C1NN(c2ccc(Br)cc2)C(=O)/C1=C\c1cccn1-c1ccc([N+](=O)[O-])cc1,33%*
COc1ccccc1N1CCN(Cc2ccsc2)CC1,i
CN1CCCN(Cc2ccc([N+](=O)[O-])o2)CC1,i
COc1ccc(N2C(=N)S/C(=C\c3ccccc3[N+](=O)[O-])C2=O)cc1,36%*
N#CC1=C(SCc2ccccc2)NC(=O)CC1c1ccccc1Cl (stereo not given),i
CN1CC2(CCCN(C(=O)c3ccc(Cn4ccnc4)o3)C2)OC1=O (stereo not given),i
CCN1/C(=C2/N=C(c3ccccc3)OC2=O)C=Cc2ccccc21,56%*
C=CCc1ccc(OCC(O)COc2ccc(CC=C)cc2OC)c(OC)c1,i
CC(C)NC(=O)CSc1c2c(nc3cc(Cl)ccc13)CCCC2,i
Cc1nc(C(Cl)(Cl)Cl)[nH]c(=O)c1SCCO,i
O=C1Nc2cc(Cl)c(Cl)cc2N(O)N1c1c(F)cccc1F,i
Nc1ccc(Cl)c(NC(=O)CC(=O)c2ccccc2)c1,i
Cc1cc2c(c(=O)[nH]1)C(=O)O/C2=C\c1cccs1,i
COc1cc(OC)c(OC)cc1/C=C1\N=C(c2ccc(OC)c([N+](=O)[O-])c2)OC1=O,i
COc1ccc(Cl)cc1NC(=O)c1cc(C2CC2)on1,i
CCOC(=O)C1(CC2CC2)CCN(Cc2ccc(SC)cc2)CC1,i
CCCCNC(=O)CN1C(=O)/C(=C/c2ccccc2F)Sc2ccccc21,i
COc1ccc(CCN2C(=O)C3CC=CC(C)C3C2=O)cc1OC (stereo not given),i
SMILES,ST2 inh
CCC(CC)n1ncc(C)c1NC(=O)CCc1cccnc1,i
Cc1ccc(-c2nnc3s/c(=C\c4ccc(C)o4)c(=O)n23)cc1,i
O=C(CN1C(=O)/C(=C/c2ccccc2F)Sc2ccccc21)NC1CCCC1,i
Oc1oc(-c2ccccc2F)nc1C=Nc1ccc(Cl)cn1,32%*
Cc1cc(C)nc(NC(=NS(=O)(=O)c2ccc(Br)cc2)N2CCC(C)CC2)n1,i
O=C(O)CCC(=O)Nc1cccc(-c2cn3ccccc3n2)c1,i
CCCN1C(=O)C(=O)c2cc(Br)ccc21,i
COc1ccc(N2CCC(NCCN(C)S(C)(=O)=O)CC2)cc1,i
O=C(NCCCc1ccccc1)C1CCN(c2ccc(-c3cccs3)nn2)CC1,i
COc1ccc(OC)c(CN2C(=O)CCC2(C)C(=O)NCCc2ccc(OC)c(OC)c2)c1 (stereo not given),i
N=c1oc2ccccc2cc1C(=O)Nc1ccc(Cl)cc1Cl,i
Nc1nc(-c2ccc(Cl)cc2)nc2c1c(=O)oc1ccccc12,i
Cc1cn(CCNS(=O)(=O)NCc2ccccc2)nn1,i
O=C(CCN1CCCC1)Nc1ccc2c(c1)OCO2,i
COc1ccc(C2OCC3(CO2)SC2=NCN(C)CN2C3=O)cc1 (stereo not given),i
CCOc1ccc2nc(Nc3nc4c(c(=O)[nH]3)CCC4)nc(C)c2c1,31%*
Cc1cccc(C)c1NC(=O)c1ccco1,i
CC1=C[C@@H](CNC(=O)c2ccncc2)[C@H](C(C)C)C[C@H]1CC(=O)NCc1ccc(C#N)cc1,i
COc1ccccc1NC(=O)c1ccc(Br)c(S(=O)(=O)N2CCCC2)c1,i
CCCOc1cccc(C(=O)Nc2ccc([N+](=O)[O-])cc2OC)c1,i
Cc1ccc(-n2c(SC(C)C)nc3c(c2=O)SCC3)cc1,36%*!
O=C1OC(c2ccc(Br)cc2)=N/C1=C\c1ccccc1,i
CC(=O)N1c2ccccc2NC2=C(C(=O)CCC2)C1c1ccc(Cl)c(Cl)c1 (stereo not given),i
CC1=C(C(=O)OC2CCCC2)C(c2ccc(N(C)C)cc2)C2=C(CC(C)(C)CC2=O)N1 (stereo not given),i
Cc1ccc2nc(-c3cc(N=Cc4ccc([N+](=O)[O-])cc4)ccc3O)[nH]c2c1,38%*
SMILES,ST2 inh
CCc1nc(-c2c(-c3ccccc3)ncn2Cc2ccc(CO)cc2)c(C)[nH]1,i
COc1ccc(NC(=O)N[C@H]2[C@H](O)[C@@H](N3CCN(c4ccccc4OC)CC3)[C@@H]3OC[C@H]2O3)cc1,i
CCOC(=O)c1c(NC(=O)c2ccc(S(=O)(=O)N3CCCC3)cc2)sc2c1CCN(C)C2,i
Cc1ccc(N2C(=O)C3Sc4[nH]c(=O)sc4C(c4ccccc4)C3C2=O)cc1 (stereo not given),34%*
CCc1cccc(NC2CC(=O)N(c3cccc(Cl)c3)C2=O)c1 (stereo not given),i
CCOC(=O)c1nn(Cc2ccc(OC)cc2)c2c1CN(C(=O)C1CCCO1)CC2 (stereo not given),i
COc1cccc(C2C(C(=O)Nc3ccccn3)=C(C)NC3=C2C(=O)CCC3)c1OC (stereo not given),i
COCc1nc2cc(NC(=O)Cc3ccccc3)cc(C(=O)NCC3OCCc4ccccc43)c2n1C (stereo not given),i
CN1C[C@@H](NC(=O)NC2CCCCC2)C[C@H]1c1nc(-c2ccccc2)no1,82%*
Cc1ccc2nc(NC(=O)c3cnccn3)sc2c1,i
COc1ccc(CC2(C)OC(c3ccc([N+](=O)[O-])cc3)=NN2C(C)=O)cc1 (stereo not given),49%*
COc1ccc(N=Cc2cc(Br)cc(Br)c2O)c(OC)c1,i
Cc1ccc(-c2cc(C(F)(F)F)n3ncc(C(=O)OC(C)C)c3n2)cc1,i
Cc1cccc(NC(c2cccc(C)n2)c2ccc3ccc(C)nc3c2O)n1 (stereo not given),i
CCCN(Cc1cccnc1)Cc1c(C)nn(C)c1Cl,i
CCCc1[nH]nc2c1C(c1ccc(C(C)C)cc1)C(C#N)=C(N)O2 (stereo not given),i
CCN(CCCNC(=O)c1cc2cc3ccc(OC)cc3nc2s1)c1ccccc1,31%*
O=C(Nc1ccc2c(c1)OCO2)C1c2ccccc2C(=O)N2CCc3ccccc3C12 (stereo not given),i
N#CC1=C(N)Oc2n[nH]c(C(F)(F)F)c2C1c1ccccc1F (stereo not given),i
CCn1cc(SCC(=O)Nc2ccc(F)cc2)c2ccccc21,i
COc1ccccc1-n1c(O)c(C=Nc2ccc(C(F)(F)F)cc2)c2ccccc2c1=O,33%*
CCn1cnc2cc(NCc3cccc(OC)c3)ccc21,i
CC1CN(CCNC(=O)C2CCCc3c2[nH]c2ccccc32)Cc2ccccc2O1 (stereo not given),i
CCOC(=O)c1c(C)oc2cc(Br)c(OC(=O)CC)cc12,i
NS(=O)(=O)c1ccc(NC(NC(=O)c2ccco2)C(=O)c2ccc(Cl)cc2)cc1 (stereo not given),i
COc1ccc(-c2ccc(/C=C3/C(=O)NN(c4ccc(C)c(Cl)c4)C3=O)o2)c([N+](=O)[O-])c1,41%*
O=C(C1CC1)N1CCc2cc(Br)cc(S(=O)(=O)NC3CCCCC3)c21,i
CC1=NN(c2ccc(Cl)c(C(=O)O)c2)C(=O)/C1=C\c1ccc(Br)cc1,i
